Results taken from PubChem BioAssay (EPA / NIEHS).
Active and inactive are the calls of the source. Rule for the calls: active = hit-call score of the fitted dose curve at least 0.9, where 1 is the maximum; inactive = score below 0.9.

How the values were obtained:
[1] = APR_HepG2_NuclearSize_72hr: Apredica 72-hour HepG2 Assay for Nuclear Size (AID 2282925); conditions: high-content imaging, actives raise or lower the signal
How it was run: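 Read-out: nuclear diameter from Hoechst 33342 images (ArrayScan, 20x, six fields/well), via cell-cycle image analysis. HepG2 were dosed 0.39–200 uM for 72 hr in 0.5% DMSO. Bidirectional fit relative to DMSO.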

[2] = ATG_CRE_CIS: Attagene CIS-FACTORIAL HepG2 Assay for human cAMP Responsive Element (CRE) binding protein 3 (AID 2282926); conditions: HepG2 CRE cis-reporter, Attagene multiplexed mRNA; actives raise or lower the signal
How it was run: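 Liver-derived HepG2, transfected with a CRE-containing reporter panel, exposed 24 h; transcript levels sized and quantified by capillary electrophoresis of labelled amplicons; signal changes either way referenced to vehicle.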

[3] = target: CCAAT/enhancer-binding protein beta (Homo sapiens) (UniProt P17676); experiment: ATG_C_EBP_CIS: Attagene CIS-FACTORIAL HepG2 Assay for human CCAAT/Enhancer Binding Protein (C/EBP) beta (AID 2282927); conditions: HepG2 Attagene cis-factorial transcription factor reporter; actives raise or lower the signal
CCAAT/enhancer-binding protein beta (Homo sapiens), sequence (P17676 whole entry, looked up): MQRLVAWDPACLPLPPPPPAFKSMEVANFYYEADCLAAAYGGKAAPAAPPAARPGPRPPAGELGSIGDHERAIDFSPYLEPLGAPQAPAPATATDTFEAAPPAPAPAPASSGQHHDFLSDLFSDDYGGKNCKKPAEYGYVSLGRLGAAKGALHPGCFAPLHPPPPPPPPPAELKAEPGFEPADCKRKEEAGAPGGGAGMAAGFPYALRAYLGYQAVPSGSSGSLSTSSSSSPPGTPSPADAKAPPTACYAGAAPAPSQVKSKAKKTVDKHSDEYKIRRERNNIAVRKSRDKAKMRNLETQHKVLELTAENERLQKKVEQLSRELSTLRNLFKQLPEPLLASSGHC
How it was run: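 HepG2, transient MRTU transfection, 24 h treatment. RT-PCR plus CE fluorescence; DMSO negative control, bidirectional fit.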

[4] = ATG_CMV_CIS: Attagene CIS-FACTORIAL HepG2 Assay for human CMV (Internal Marker) (AID 2282928); conditions: HepG2 CMV promoter reporter, transcription factor profiling; actives raise or lower the signal;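 note: endpoint acts as a background internal control marker rather than a target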
How it was run: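 Reporter transcripts from transfected HepG2 cells are isolated after 24 h of chemical dosing, reverse-transcribed and amplified. Fragments labeled with 6-FAM are cut with HpaI and quantified by capillary electrophoresis; DMSO defines baseline.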

[5] = ATG_DR4_LXR_CIS: Attagene CIS-FACTORIAL HepG2 Assay for human Liver X Receptor (LXR), DR4 submotif (AID 2282929); conditions: HepG2 Attagene DR4 cis-reporter, mRNA transcription; actives raise or lower the signal
How it was run: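 HepG2 cells were transiently transfected with multiple cis-regulated reporter units and dosed for 24 hours. The DR4 reporter mRNA was quantified by RT-PCR, 6-FAM labelling and capillary electrophoresis. Bidirectional fits used DMSO as baseline.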

[6] = target: Aryl hydrocarbon receptor (Homo sapiens) (UniProt P35869); experiment: ATG_Ahr_CIS: Attagene CIS-FACTORIAL HepG2 Assay for human Aryl Hydrocarbon Receptor (Ahr) (AID 2282930); conditions: HepG2 AhR cis-factorial reporter transcription; actives raise or lower the signal
Aryl hydrocarbon receptor (Homo sapiens), sequence (P35869 whole entry, looked up): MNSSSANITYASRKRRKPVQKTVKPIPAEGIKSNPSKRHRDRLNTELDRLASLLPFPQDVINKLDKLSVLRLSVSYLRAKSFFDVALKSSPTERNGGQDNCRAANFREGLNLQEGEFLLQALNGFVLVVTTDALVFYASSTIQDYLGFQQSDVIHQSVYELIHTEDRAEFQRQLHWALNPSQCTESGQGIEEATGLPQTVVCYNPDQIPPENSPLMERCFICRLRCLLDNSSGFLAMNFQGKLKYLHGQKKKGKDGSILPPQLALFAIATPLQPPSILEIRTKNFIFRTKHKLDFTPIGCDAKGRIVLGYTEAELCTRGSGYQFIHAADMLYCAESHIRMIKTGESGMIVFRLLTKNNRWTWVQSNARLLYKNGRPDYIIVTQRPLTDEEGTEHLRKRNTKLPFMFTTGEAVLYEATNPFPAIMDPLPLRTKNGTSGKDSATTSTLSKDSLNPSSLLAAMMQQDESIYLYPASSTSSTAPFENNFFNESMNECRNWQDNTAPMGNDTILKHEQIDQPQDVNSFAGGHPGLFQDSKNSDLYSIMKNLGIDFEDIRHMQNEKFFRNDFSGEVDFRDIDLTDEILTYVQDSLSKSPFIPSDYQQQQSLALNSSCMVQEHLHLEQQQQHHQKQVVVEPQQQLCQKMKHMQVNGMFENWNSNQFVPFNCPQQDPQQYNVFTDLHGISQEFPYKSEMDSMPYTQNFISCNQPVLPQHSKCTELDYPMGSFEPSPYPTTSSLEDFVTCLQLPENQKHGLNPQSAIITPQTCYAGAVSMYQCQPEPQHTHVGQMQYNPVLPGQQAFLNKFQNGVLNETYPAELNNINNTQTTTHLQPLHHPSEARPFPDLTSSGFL
How it was run: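 Endogenous factor activity is tracked through cis-promoter reporter units transfected into HepG2 cells. Transcript levels at 24 h are read by fluorescent RT-PCR and capillary electrophoresis, with activity in either direction scored relative to DMSO.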

[7] = ATG_AP_1_CIS: Attagene CIS-FACTORIAL HepG2 Assay for human Activator Protein 1 (AP-1) (AID 2282931); conditions: HepG2 Attagene cis-factorial AP-1 reporter mRNA; actives raise or lower the signal
How it was run: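 HepG2 cells transiently transfected with cis-element-driven reporter transcription units, dosed for 24 hours. Reporter mRNA measured by RT-PCR, 6-FAM labelling, HpaI digestion and capillary electrophoresis. Bidirectional fitting against DMSO baseline.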

[8] = ATG_AP_2_CIS: Attagene CIS-FACTORIAL HepG2 Assay for human Activator Protein 2 (AP-2) (AID 2282932); conditions: HepG2 AP-2 cis-reporter, Attagene transcription factor profiling; actives raise or lower the signal
How it was run: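 Liver-derived HepG2 line, cis-reporter system measuring endogenous factors; 24 h dosing; reporter mRNA detected by fluorescent RT-PCR and capillary electrophoresis.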

[9] = ATG_BRE_CIS: Attagene CIS-FACTORIAL HepG2 Assay for human Bone Morphogenetic Protein (BMP) Response Element (BRE) (AID 2282933); conditions: HepG2 BMP response element reporter, Attagene transcription factor profiling; actives raise or lower the signal
How it was run: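 Multiplexed cis-reporter assay, HepG2, 24 h exposure. mRNA from reporter units quantified via RT-PCR/CE; DMSO baseline; bidirectional curve fit.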

[10] = target: Retinoic acid receptor alpha (Homo sapiens) (UniProt P10276); experiment: ATG_DR5_RAR_CIS: Attagene CIS-FACTORIAL HepG2 Assay for human Retinoic Acid Receptor Alpha (RARE), DR5 submotif (AID 2282934); conditions: HepG2 Attagene cis-factorial RARE DR5 reporter, mRNA; actives raise or lower the signal
Retinoic acid receptor alpha (Homo sapiens), sequence (P10276 whole entry, looked up): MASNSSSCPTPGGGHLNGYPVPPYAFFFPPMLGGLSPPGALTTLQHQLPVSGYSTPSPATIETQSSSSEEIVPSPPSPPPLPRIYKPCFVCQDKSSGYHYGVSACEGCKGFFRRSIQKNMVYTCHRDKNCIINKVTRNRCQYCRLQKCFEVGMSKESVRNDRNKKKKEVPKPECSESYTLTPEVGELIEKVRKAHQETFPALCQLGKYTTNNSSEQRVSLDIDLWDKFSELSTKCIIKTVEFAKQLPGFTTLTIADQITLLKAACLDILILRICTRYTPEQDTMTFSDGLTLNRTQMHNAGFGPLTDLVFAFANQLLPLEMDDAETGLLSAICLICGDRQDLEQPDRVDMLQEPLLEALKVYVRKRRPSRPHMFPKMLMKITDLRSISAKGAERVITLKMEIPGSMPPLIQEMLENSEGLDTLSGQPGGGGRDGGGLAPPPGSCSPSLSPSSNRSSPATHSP
How it was run: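 After 24 h of chemical exposure, transiently transfected HepG2 cells were lysed for total RNA; the DR5-regulated reporter transcript was quantified via RT-PCR and capillary electrophoresis, with activity fitted bidirectionally against DMSO.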

N#CN
outcome [1]: inactive
outcome [2]: inactive
outcome [3]: inactive
outcome [4]: inactive
outcome [5]: inactive
outcome [6]: inactive
outcome [7]: inactive
outcome [8]: inactive
outcome [9]: inactive

CNC(=O)Oc1cccc(N=CN(C)C)c1
outcome [1]: inactive
AC50 [2]: 50 µM (active)
AC50 [3]: 50 µM (active)
AC50 [4]: 50 µM (active)
outcome [5]: inactive
AC50 [6]: 93.9 µM (active)
AC50 [7]: 77.5 µM (active)
outcome [8]: inactive
AC50 [9]: 58.3 µM (active)
outcome [10]: inactive

COc1cc(OC)nc(NC(=O)NS(=O)(=O)c2cc(NC=O)ccc2C(=O)N(C)C)n1
outcome [1]: inactive
outcome [2]: inactive
AC50 [3]: 13.3 µM (active)
outcome [4]: inactive
outcome [5]: inactive
outcome [7]: inactive
outcome [8]: inactive
outcome [9]: inactive

CCC(C)Nc1c([N+](=O)[O-])cc(C(C)(C)C)cc1[N+](=O)[O-] (centres undefined)
outcome [1]: inactive
AC50 [2]: 7.44 µM (active)
outcome [3]: inactive
AC50 [4]: 24.1 µM (active)
AC50 [5]: 36.4 µM (active)
AC50 [7]: 43.3 µM (active)
outcome [8]: inactive
outcome [9]: inactive

O=C(O)CCCOc1ccc(Cl)cc1Cl
outcome [1]: inactive
outcome [2]: inactive
outcome [3]: inactive
outcome [4]: inactive
outcome [5]: inactive
outcome [7]: inactive
outcome [8]: inactive
outcome [9]: inactive

CC(C)(C)C(O)/C(=C\c1ccc(Cl)cc1Cl)n1cncn1 (centres undefined)
outcome [1]: inactive
outcome [2]: inactive
outcome [3]: inactive
outcome [4]: inactive
outcome [5]: inactive
outcome [7]: inactive
outcome [8]: inactive
outcome [9]: inactive

CCC(C)(NC(=O)c1cc(Cl)c(C)c(Cl)c1)C(=O)CCl (centres undefined)
outcome [1]: inactive
outcome [2]: inactive
outcome [3]: inactive
outcome [4]: inactive
outcome [5]: inactive
outcome [7]: inactive
outcome [8]: inactive
outcome [9]: inactive

COP(=S)(OC)Oc1ccc([N+](=O)[O-])cc1
outcome [1]: inactive
outcome [2]: inactive
outcome [3]: inactive
outcome [4]: inactive
outcome [5]: inactive
outcome [7]: inactive
outcome [8]: inactive
outcome [9]: inactive
outcome [10]: inactive

CNC(=O)/C=C(\C)OP(=O)(OC)OC
outcome [1]: inactive
outcome [2]: inactive
outcome [3]: inactive
outcome [4]: inactive
outcome [5]: inactive
outcome [7]: inactive
outcome [8]: inactive
outcome [9]: inactive

[2H]C1([2H])[n+]2ccccc2-c2cccc[n+]2C1([2H])[2H]
outcome [1]: inactive
outcome [2]: inactive
outcome [3]: inactive
AC50 [4]: 13.5 µM (active)
AC50 [5]: 79.9 µM (active)
AC50 [7]: 38.9 µM (active)
outcome [8]: inactive
outcome [9]: inactive

CCC(C)(C)C(=O)OC1=C(c2ccc(Cl)cc2Cl)C(=O)OC12CCCCC2
outcome [1]: inactive
outcome [2]: inactive
outcome [3]: inactive
outcome [4]: inactive
outcome [5]: inactive
outcome [7]: inactive
outcome [8]: inactive
outcome [9]: inactive

CC[C@H](C)[C@H]1O[C@]2(C=C[C@@H]1C)C[C@@H]1C[C@@H](C/C=C(\C)[C@@H](O[C@H]3C[C@H](OC)[C@@H](O[C@H]4C[C@H](OC)[C@@H](O)[C@H](C)O4)[C@H](C)O3)[C@@H](C)/C=C/C=C3\CO[C@@H]4[C@H](O)C(C)=C[C@@H](C(=O)O1)[C@]34O)O2 (tested in a mixture with another compound)
outcome [1]: inactive
outcome [2]: inactive
outcome [3]: inactive
outcome [4]: inactive
AC50 [5]: 1.75 µM (active)
outcome [7]: inactive
outcome [8]: inactive
outcome [9]: inactive
outcome [10]: inactive

O=S1OCC2C(CO1)C1(Cl)C(Cl)=C(Cl)C2(Cl)C1(Cl)Cl (centres undefined)
outcome [1]: inactive
outcome [2]: inactive
outcome [3]: inactive
outcome [4]: inactive
outcome [5]: inactive
outcome [7]: inactive
outcome [8]: inactive
outcome [9]: inactive

COC(=O)c1ccccc1CS(=O)(=O)NC(=O)Nc1nc(OC)cc(OC)n1
outcome [1]: inactive
outcome [2]: inactive
outcome [3]: inactive
outcome [4]: inactive
outcome [5]: inactive
outcome [7]: inactive
outcome [8]: inactive
outcome [9]: inactive
outcome [10]: inactive

CC1(C)C(C=C(Cl)Cl)C1C(=O)OC(C#N)c1ccc(F)c(Oc2ccccc2)c1 (centres undefined)
outcome [1]: inactive
outcome [2]: inactive
outcome [3]: inactive
outcome [4]: inactive
AC50 [5]: 14.4 µM (active)
outcome [7]: inactive
outcome [8]: inactive
outcome [9]: inactive

CNC(=O)CSP(=S)(OC)OC
outcome [1]: inactive
outcome [2]: inactive
outcome [3]: inactive
outcome [4]: inactive
outcome [5]: inactive
outcome [7]: inactive
outcome [8]: inactive
outcome [9]: inactive

Cc1cc(C)nc(NC(=O)NS(=O)(=O)c2ccccc2C(=O)OC2COC2)n1
outcome [1]: inactive
outcome [2]: inactive
outcome [3]: inactive
outcome [4]: inactive
outcome [5]: inactive
outcome [7]: inactive
outcome [8]: inactive
AC50 [9]: 91 µM (active)

CN1CSC(=S)N(C)C1
outcome [1]: inactive
AC50 [2]: 50 µM (active)
outcome [3]: inactive
outcome [4]: inactive
outcome [5]: inactive
outcome [7]: inactive
outcome [8]: inactive
AC50 [9]: 15.4 µM (active)

CCOCN(C(=O)CCl)c1c(C)cccc1CC
outcome [1]: inactive
outcome [2]: inactive
outcome [3]: inactive
outcome [4]: inactive
outcome [5]: inactive
outcome [7]: inactive
outcome [8]: inactive
outcome [9]: inactive

C[C@H]1[C@H](c2ccc(Cl)cc2)SC(=O)N1C(=O)NC1CCCCC1
outcome [1]: inactive
outcome [2]: inactive
outcome [3]: inactive
AC50 [4]: 13.8 µM (active)
AC50 [5]: 81.4 µM (active)
AC50 [7]: 23.1 µM (active)
outcome [8]: inactive
AC50 [9]: 17.7 µM (active)

COc1nn(CSP(=S)(OC)OC)c(=O)s1
outcome [1]: inactive
outcome [2]: inactive
outcome [3]: inactive
outcome [4]: inactive
outcome [5]: inactive
outcome [7]: inactive
outcome [8]: inactive
outcome [9]: inactive

O=[N+]([O-])/N=C1\NCCN1Cc1ccc(Cl)nc1
outcome [1]: inactive
outcome [2]: inactive
outcome [3]: inactive
outcome [4]: inactive
outcome [5]: inactive
outcome [7]: inactive
outcome [8]: inactive
outcome [9]: inactive

COP(=O)(OC)OC=C(Cl)Cl
outcome [1]: inactive
outcome [2]: inactive
outcome [3]: inactive
AC50 [4]: 18.4 µM (active)
outcome [5]: inactive
AC50 [7]: 67.3 µM (active)
AC50 [8]: 50 µM (active)
outcome [9]: inactive

CCS(=O)(=O)c1cccnc1S(=O)(=O)NC(=O)Nc1nc(OC)cc(OC)n1
outcome [1]: inactive
outcome [2]: inactive
outcome [3]: inactive
outcome [4]: inactive
outcome [5]: inactive
outcome [7]: inactive
outcome [8]: inactive
outcome [9]: inactive

N#Cc1c(Cl)c(Cl)c(Cl)c(C#N)c1Cl
outcome [1]: inactive
outcome [2]: inactive
outcome [3]: inactive
outcome [4]: inactive
outcome [5]: inactive
outcome [7]: inactive
outcome [8]: inactive
outcome [9]: inactive

OCCOc1ccccc1
outcome [1]: inactive
outcome [2]: inactive
outcome [3]: inactive
outcome [4]: inactive
outcome [5]: inactive
outcome [7]: inactive
outcome [8]: inactive
outcome [9]: inactive
outcome [10]: inactive

O=C(NC(=O)c1c(F)cccc1F)Nc1ccc(OC(F)(F)C(F)OC(F)(F)F)c(Cl)c1 (centres undefined)
outcome [1]: inactive
outcome [2]: inactive
outcome [3]: inactive
outcome [4]: inactive
outcome [5]: inactive
outcome [7]: inactive
outcome [8]: inactive
AC50 [9]: 14.2 µM (active)

COC(=O)c1ccccc1S(=O)(=O)NC(=O)N(C)c1nc(C)nc(OC)n1
outcome [1]: inactive
outcome [2]: inactive
outcome [3]: inactive
outcome [4]: inactive
outcome [5]: inactive
outcome [7]: inactive
outcome [8]: inactive
outcome [9]: inactive

CCN(CC)C(=O)SCc1ccc(Cl)cc1
outcome [1]: inactive
outcome [2]: inactive
AC50 [3]: 8.69 µM (active)
outcome [4]: inactive
outcome [5]: inactive
outcome [7]: inactive
outcome [8]: inactive
AC50 [9]: 50 µM (active)
